LANA-H2B inh: blocks KSHV LANA binding to histone H2A/H2B; cell-free LANA-H2A/H2B peptide, fluorescence polarization; inhibition, % (concentration not given with the values); 0.6% of 320,000 active; AID 2629; in the data active = inhibition mostly above about 10%, no sharp cut-off; inactive = mostly below about 6.7%
rCAG binder: molecules binding r(CAG) RNA repeats; r(CAG) RNA repeat, TO-PRO-1 dye displacement fluorescence; inhibition, % at 3 µM; 1.3% of 370,000 active; AID 651821;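 active = inhibition above the plate cutoff, the mean of all test compounds on that plate plus 3 SD, cut at about 35% in these data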;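 note: 0% = DMSO alone and 100% = 100 µM mitoxantrone as full dye displacement; higher means more dye released from RNA so lower well fluorescence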
ABHD5 PLIN5 PPI: blocks binding of human ABHD5 to perilipin-5. 0.78% of 360,000 active. AID 602281. inhibition, % at 4 µM. Split G. princeps luciferase complementation, luminescence, 4 h;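 active = inhibition above the mean inhibition across every tested compound plus 3 SD, cut at about 22% in these data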;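 note: 0% = DMSO only wells and the 100% control is not disclosed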
ALR inh: human ALR oxidase inhibition via reduced H2O2; P55789; purified ALR, DTT oxidation, H2O2 HRP-luminol luminescence; inhibition, % (no concentration beside the values); AID 485317; 3.8% of 290,000 active;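 active = mean replicate inhibition above about 79%, with every replicate also reaching it, limit read from the data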
PRMT1 inh: PRMT1 (human) inhibition, primary screen; AID 652257; inhibition, % at 2.79 µM; 1.3% of 370,000 active; recombinant PRMT1, activity-based probe fluorescence polarization; Q99873;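 active = inhibition above about 21% made by adding two undisclosed values, limit read from the data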
Rtt109 HAT inh: inhibitors of Candida albicans Rtt109/Vps75 histone acetyltransferase | Q5AAJ8 | purified Rtt109/Vps75, ThioGlo CoA-SH fluorescence, 4 h | inhibition, % at 34.9 µM | 0.16% of 330,000 active;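 active = inhibition of at least 50% in every replicate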
Numbers without * were called inactive; nt = no result shown. This is a sample that favours compounds with a hit; in the whole collection about 5.9% have one here.

SMILES | LANA-H2B inh | rCAG binder | ABHD5 PLIN5 PPI | ALR inh | PRMT1 inh | Rtt109 HAT inh
CCOC1=C2CN(S(=O)(=O)c3ccc(C)cc3)C(c3cccc(Cl)c3)CC2NC(c2ccccc2)C1 (centres undefined) | nt | 5 | 2 | nt | -2 | nt
CCCCN1C(=O)N2Cc3cc(OC)ccc3C2CS1(=O)=O (centres undefined) | nt | 0 | nt | nt | 0 | nt
COc1ccc(-c2cn(CCC(=O)O)c(-c3ccncc3)n2)cc1 | 5 | 0 | -8 | 69 | 2 | -7
O=C(O)C1Nc2ccc(Br)cc2C2C=CCC12 (centres undefined) | -4 | nt | 6 | 30 | nt | 1
Cn1cnnc1SCC(=O)c1ccc(O)c(O)c1 | -2 | -1 | -3 | 99* | 8 | -1
CCCCOc1ccccc1NC(=O)C=C(C)C | -1 | -1 | -1 | 1 | -4 | -10
Cc1cc(C(F)(F)F)nn1Cc1n[nH]c(=S)n1Cc1ccccc1 | 0 | 3 | -3 | 82* | 4 | 6
COc1ccc(-c2nc(CSCC(=O)N3CCc4ccccc43)c(C)o2)cc1OC | -6 | 0 | -6 | 99* | 1 | 12
COc1cc(/C=N\Nc2nc3ccccc3o2)cc(OC)c1OC | 1 | -1 | 5 | -25 | 0 | -6
CN1CCc2c(sc3nc(SCC(=O)N4CCOCC4)n(-c4ccc(Cl)cc4)c(=O)c23)C1 | 0 | 2 | 7 | 98* | 0 | -157
CCOC(=O)[C@@]12CN(C(=O)OC(C)(C)C)CC=C1N(Cc1ccc(OC)cc1)C(=O)[C@H]2CC(=O)NCc1cccc2ccccc12 | nt | 8 | nt | nt | 0 | nt
Nc1cccc(-c2nc3ccc(N)cc3s2)c1 | 6 | 8 | -6 | 99* | 0 | -17
CCC(=O)c1ccc(OCc2ccc(C(=O)OC)cc2)cc1 | 14* | 0 | -5 | 0 | 0 | 2
O=C(NCc1cccc(Cl)c1)c1ccc2c(c1)SC1=NS(=O)(=O)CCN12 | 16* | 12 | 4 | 18 | 15 | 2
CCCc1ccc(-c2cc(N)n[nH]2)cc1 | -1 | 4 | -10 | 99* | 2 | 12
O=[N+]([O-])c1ccc(O)c(/C=N/n2c(CO)nc3ccccc32)c1 | 2 | 5 | 2 | -3 | -1 | 14
COC(=O)C1=NN(N=O)C2(CC(=O)N(c3cc(C)cc(C)c3)C2=O)C1 (centres undefined) | 2 | 14 | -4 | 85* | 3 | -2
O=C(NC1CCCCC1)C1CCCN(S(=O)(=O)c2cnc[nH]2)C1 (centres undefined) | 4 | 1 | 2 | -18 | -4 | -11
CC[n+]1c(/C=C/C=C/N(C(C)=O)c2ccccc2)sc2ccccc21 | -266 | 8 | -11 | 50 | 35* | 11
CCc1ccc(OCC(=O)N/N=C\c2ccco2)c([N+](=O)[O-])c1 | 2 | 10 | -3 | 96* | -2 | 1
CC(C)C[C@@H]1COc2cccc(N3CCCC3)c2S(=O)(=O)N1C | nt | -2 | nt | nt | -2 | nt
COc1ccc(-c2csc(N(CCCN(C)C)C(=O)c3ccc(F)cc3)n2)cc1 | -5 | 0 | -5 | 87* | -2 | 10
O=C(O)CCc1ccc(-c2ccc(F)cc2)n1CC1CCCO1 (centres undefined) | 37* | 6 | -5 | 24 | 3 | -6
CN(c1ccc(C(=O)NCc2cccnc2)cc1)S(C)(=O)=O | 4 | -1 | 6 | -13 | 0 | 5
COc1ccc(/C=C2\CC3(OC(=O)C4CCCCC4)CCCN2C3)cc1 (centres undefined) | nt | 3 | nt | nt | -2 | nt
SMILES | LANA-H2B inh | rCAG binder | ABHD5 PLIN5 PPI | ALR inh | PRMT1 inh | Rtt109 HAT inh
O=C(c1ccccc1Br)N1CCc2c([nH]c3ccccc23)C1 | 4 | 0 | -3 | 83* | 1 | 1
CCn1cc(/C=N\NC(=O)c2ccc(F)cc2)cn1 | 2 | -4 | -3 | 98* | 1 | 4
O=C(c1cccc(-c2ccc(O)cc2)c1)N1CCOCC1 | 14 | -2 | -2 | 99* | 2 | -1
CCOC(=O)c1ccccc1NC(=O)COC(=O)CCCOc1ccccc1 | -2 | -4 | -2 | -1 | -4 | nt
Clc1ccc(/C=C/c2ncc3ccccn23)cc1 | -4 | 8 | 5 | 99* | -3 | -32
Cc1ccc(NC(=O)COc2ccc3c(c2)CCC3)nc1 | -3 | -1 | 9 | 18 | 2 | -1
CC1CC(C)(C)NC(=S)N1CCCC(=O)N1CCN(c2ccc(F)cc2)CC1 (centres undefined) | 2 | -8 | -1 | 83* | -1 | -1
CCCc1nc2c3ccccc3ccn2c1CC(C)(C)C | nt | 2 | -6 | nt | 4 | nt
COc1ccc(N2CCN(C(=O)CCNC(=O)c3ccc(C(C)(C)C)cc3)CC2)cc1 | -4 | -7 | 1 | 86* | -2 | 6
CCN(CC)c1ccc(S(=O)(=O)N2CCOCC2)cc1NC(=O)CN1CCc2ccccc2C1 | 33* | -2 | 4 | 7 | 0 | nt
CC(=O)N/C(=C/c1cccnc1)C(=O)Nc1ccc(Cl)cc1 | -1 | -1 | -3 | -8 | -2 | 14
COCCNC(=S)N(C)[C@H]1C[C@H]2c3[nH]c4c(-c5cccc(C)c5)cccc4c3CCN2C[C@H]1[C@H](C)O | nt | 7 | nt | nt | 6 | nt
CCN(CC)c1ccc(C(=S)N2CCN(c3ccccc3)CC2)cc1 | -3 | -3 | 1 | 8 | 1 | 53*
Oc1ccc(C2C[C@H]3CC[C@@H]2C3)cc1O (some centres undefined) | 6 | 9 | 6 | 99* | 14 | -19
CCCCNC(=O)c1sc(=S)n2c1[nH]c(=O)c1ccc(C(=O)NCCc3ccc(OC)c(OC)c3)cc12 | -8 | nt | 6 | 18 | nt | 16
COC(=O)[C@]12C[C@H](CC(=O)NCc3ccc(OC)c(OC)c3)C(=O)N(CCC3=CCCCC3)C1=C[C@H](COCc1ccccc1)O[C@@H]2C | nt | 6 | nt | nt | 0 | nt
O=C1CSC(c2ccccc2)N1c1ccc([N+](=O)[O-])cc1 (centres undefined) | -3 | 1 | -4 | 99* | 2 | 0
CCn1c(=O)n(CC(=O)N2CCCN(Cc3ccccc3)CC2)c(=O)c2ccccc21 | nt | 0 | nt | nt | 2 | nt
O=C(CS(=O)(=O)c1ccccc1)Nc1nnc(Cc2ccccc2)s1 | 5 | 8 | -9 | 87* | 11 | -1
Cc1cc(C)c(NC(=O)c2ccc3c(c2)NC(=O)C(C)S3)c(C)c1 (centres undefined) | -6 | 3 | -3 | 4 | 1 | -4
CC1=CCC[C@@H]2[C@]3(CC/C(=C/CO)CO)CO[C@@]2(C1)[C@@H](O)C[C@H]3C | nt | -3 | 4 | nt | 3 | nt
Nn1c(Cc2cccc3ccccc23)nnc1SCc1ccccc1Cl | -1 | 0 | 0 | 87* | -1 | 2
CC1(C(=O)NS(=O)(=O)c2cccc(Cl)c2)CCN1C(=O)C1(c2ccccc2)CC1 (centres undefined) | nt | 9 | -7 | nt | 3 | nt
O=C(CCc1ccccn1)N1CCCC(Nc2cccc(F)c2)C1 (centres undefined) | -1 | -2 | 9 | 51 | -3 | 5
O=C1C(Cl)=C(N2CCCCC2)C(=O)C(Cl)=C1c1cnc(N2CCCCC2)s1 | nt | nt | -5 | nt | nt | 35
